The full list was thinned out, with hits kept by preference.
KDM4E inh – qHTS Assay for Inhibitors of Human Jumonji Domain Containing 2E (JMJD2E). Lysine-specific demethylase 4E (Homo sapiens), B2RXH2. JMJD2E catalytic domain, FDH-coupled NADH fluorescence (FDH is formaldehyde dehydrogenase). Potency, µM (doses to about 57.1 µM), for inactives: at the highest dose activity change, negative = inhibition, usual class: inhibitors. hit rate 1.6% among 230,000; active = well fitted inhibition curve with a large enough effect, not every such curve was filed as active; inconclusive = small, poorly fitted or top-dose-only effect, or another doubt; inactive = no such curve, though single readings can be large or run the other way;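 note: potency is the fitted concentration of half-maximal effect; 0% = wells with enzyme and -100% = buffer wells without enzyme; nearly all actives have a fitted effect of over 50% in size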
L3MBTL1 inh – qHTS Assay for the Inhibitors of L3MBTL1. Lethal(3)malignant brain tumor-like protein 1 (Homo sapiens), Q9Y468. AlphaScreen L3MBTL1–H3K9me1 peptide binding. Potency, µM (titrated, usually from 57.1 µM), for the others: at the top dose activity, negative = inhibition, actives largely listed as inhibitors. hit rate 0.66% among 230,000. AID 485360, 2010; active = well fitted inhibition curve with a large enough effect; inconclusive = small, poorly fitted or top-dose-only effect; inactive = no such curve, though single readings can be large or run the other way; note: potency is the fitted concentration of half-maximal effect; nearly all actives have a fitted effect of over 60% in size
Target sequence (Q9Y468 whole entry, looked up): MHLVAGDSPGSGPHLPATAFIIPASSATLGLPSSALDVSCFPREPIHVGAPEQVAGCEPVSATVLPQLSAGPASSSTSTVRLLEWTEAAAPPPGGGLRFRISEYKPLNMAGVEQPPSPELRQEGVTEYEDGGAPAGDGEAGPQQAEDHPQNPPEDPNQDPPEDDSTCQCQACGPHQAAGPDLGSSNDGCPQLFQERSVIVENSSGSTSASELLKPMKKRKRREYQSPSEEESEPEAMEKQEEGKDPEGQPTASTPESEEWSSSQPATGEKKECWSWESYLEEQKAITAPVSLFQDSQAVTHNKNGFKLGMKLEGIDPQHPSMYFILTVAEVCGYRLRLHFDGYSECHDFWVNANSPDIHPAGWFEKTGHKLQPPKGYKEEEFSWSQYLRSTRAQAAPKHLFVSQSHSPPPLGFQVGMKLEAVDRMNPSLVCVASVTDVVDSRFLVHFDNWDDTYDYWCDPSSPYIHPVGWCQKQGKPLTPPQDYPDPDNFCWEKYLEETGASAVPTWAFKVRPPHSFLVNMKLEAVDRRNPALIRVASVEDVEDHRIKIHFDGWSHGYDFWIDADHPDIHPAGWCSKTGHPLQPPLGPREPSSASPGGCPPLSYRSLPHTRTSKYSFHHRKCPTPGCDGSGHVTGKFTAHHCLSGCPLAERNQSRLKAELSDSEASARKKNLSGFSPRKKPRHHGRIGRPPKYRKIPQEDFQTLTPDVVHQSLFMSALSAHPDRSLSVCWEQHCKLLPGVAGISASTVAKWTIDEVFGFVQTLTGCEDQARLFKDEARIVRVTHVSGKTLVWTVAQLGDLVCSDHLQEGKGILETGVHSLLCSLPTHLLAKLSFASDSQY
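Displacement of a biotinylated histone H3(1-15) peptide monomethylated at Lys9 (75 nM) from L3MBTL1 (50 nM) was measured by AlphaScreen after a 30 min room-temperature compound incubation; cefsulodin titration served as intraplate control.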
Six1-Eya2 blk – qHTS Assay for Inhibitors of the Six1/Eya2 Interaction. hit rate 0.56% among 360,000. AlphaScreen GST-Six1/His-Eya2 binding, biochemical; stronger effect = lower value. activity change, % (test concentration not listed)
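AlphaScreen luminescence read after one hour at 37 °C in darkness. Pin-transferred compounds met GST-Six1 and His-Eya2 protein (5X stock 250 nM/500 nM) plus glutathione donor and Ni-chelate acceptor beads (5X, 50 ug/mL).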
CtBP-E1A blk – qHTS Assay for Inhibitors of the CtBP/E1A Interaction | CtBP / adenovirus E1A interaction (AlphaScreen) | activity change, % (no concentration beside the values) | AlphaScreen GST-E1A/His-CtBP binding, 1536-well; stronger effect = lower value | hit rate 0.49% among 340,000 | AID 651724, 2012
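GST-E1A and His-tagged CtBP (125 nM each as 5X stock) were preincubated with pin-transferred compound for 2 h at 37 °C in the dark, then glutathione donor and nickel acceptor beads were added for 1 h before AlphaScreen reading.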
Starred values were filed as active, the others as inactive; u = inconclusive; x = no result shown; ! = not active in a repeat; [ ] = remark or other dose. Cut-off read from the data, not from the text of the source, unless noted: active = activity change below about -65%; inconclusive = mostly about -30% to -63%; inactive = weaker than that. Unless noted, % is set by controls: 0 for no effect and ±100 for the full control effect.

SMILES	KDM4E inh	L3MBTL1 inh	Six1-Eya2 blk	CtBP-E1A blk
O=C(CCCn1c(SCC(=O)NC2CCCCC2)nc2ccccc2c1=O)NCC1CCCO1 (stereo not drawn)	4%	-3%	2	5
CC(/C=C/c1ccco1)=N\NC(=O)CNc1ccc2ccccc2c1	u	35µM*	-5	x
CCOC(=O)NC(=O)COC(=O)c1ccc(O)cc1	-3%	19%	0	5
CCCCCCCCCCCCCCCC(=O)OC(CO)CO	-11%	x	x	x
CC(CCC#N)[N+](=O)[O-] (stereo not drawn)	0%	x	x	x
CC(=O)N1N=C(c2cccc([N+](=O)[O-])c2)OC1c1ccc(Br)cc1 (stereo not drawn)	-2%	u	-1	x
O=C(NC(c1ccc(Cl)cc1)c1ccsc1)C1CCN(Cc2cccc(Cl)c2)CC1 (stereo not drawn)	x	x	-10	-7
Cc1ccc2[nH]c(=S)cc(C)c2c1	7.1µM*	-9%	-8	0
Cc1ccc(NC2=C(N3CCOCC3)C(=O)c3ccccc3C2=O)cc1	u	u	-89*	-92*
COc1cc(-c2oc3cc(O)cc(O)c3c(=O)c2O[C@@H]2O[C@H](COC3O[C@@H](C)[C@H](O)[C@@H](O)[C@H]3O)[C@@H](O)[C@H](O)[C@H]2O)ccc1O (stereo partly drawn)	x	0%	-1	-3
COC(=O)c1cc(S(=O)(=O)NCC2CCN(Cc3ccccc3F)CC2)c[nH]1	x	x	4	x
O=C1NC[C@H](c2ccccc2)N1	-27%	x	x	x
COc1ccc(Cn2c(N)c(C#N)c3nc4ccccc4nc32)cc1OC	u	x	-16	-23
O=C1c2ccc(O)c(O)c2C(=O)c2c(O)ccc(O)c21	3.5µM*	x	x	x
CCN1/C(=C/C=C/c2oc3ccc4ccccc4c3[n+]2CC)Oc2ccc3ccccc3c21	14µM*	u	7	3
CC(=O)NC(c1ccco1)c1ccc2cccnc2c1O (stereo not drawn)	25µM*	u	-93*	-97*
N#Cc1cccc(CS(=O)(=O)c2ccccc2)c1	11%	x	x	x
CCOc1cc(N2CCOCC2)c(OCC)cc1NC(C)C(=O)N1CCC(C)CC1 (stereo not drawn)	11µM*	2%	-9	-8
Cc1ccc(S(=O)(=O)NC2CC(C)(C)NC(C)(C)C2)cc1C	x	8%	2	5
CC(C)COCC(CN(Cc1ccccc1)c1ccccc1)N1CCCC1 (stereo not drawn)	14µM*!	x	-16	-18
CCN1CCN(C(=O)c2cc3cc([N+](=O)[O-])ccc3oc2=O)CC1	1%	1%	-11	7
COc1cc([N+](=O)[O-])cc(/C=N/NC(=O)c2cc(C)nc3ccccc23)c1O	25µM*	u	-93*	-83*
COc1ccccc1-c1nnc2n1N=C(c1ccc(O)c(O)c1)CS2	25µM*	-29%	-25	-29
O=C(CCc1ccc(S(=O)(=O)N2CCOCC2)cc1)N/N=C/c1ccc(O)c(O)c1O	10µM*	14µM*	-68*	-73*
O=C(O)c1ccc(C2CCCCC2)cn1	u	18µM*	-90*	-85*
SMILES	KDM4E inh	L3MBTL1 inh	Six1-Eya2 blk	CtBP-E1A blk
CCN(c1ccccc1)S(=O)(=O)c1ccc(Cl)c(NC(=O)COC(=O)c2cc(O)c3ccccc3c2O)c1	8.9µM*	x	x	x
CC1(C)CC[C@]2(C(=O)O)CC[C@]3(C)C(=CCC4[C@@]5(C)CC[C@H](O)C(C)(C)C5[C@H](O)C[C@]43C)C2C1 (stereo partly drawn)	5%	x	x	x
O=C(N[C@@H](c1ccccc1)[C@@H]1C[C@H]1C(=O)NCc1ccccc1)OCc1ccccc1	17%	x	x	x
Oc1ccc(C2CNCc3sccc32)cc1O (stereo not drawn)	25µM*	-2%	-14	2
Nc1nc(N)nc(-c2ccccn2)n1	u	u	-81*	-73*
CC[C@@H]1CC=C[C@H]2[C@H]1C(=O)N(Cc1ccccc1)[C@H]2c1cc(C)ccc1F	-2%	x	x	x
NC(Cc1ccc(F)cc1)c1csc(Nc2ccc(C(=O)NCCCO)cn2)n1 (stereo not drawn)	x	x	-68*	-72*
COC(=O)C1=C(C(=O)OC)[C@@H]2N(C)c3ccccc3[C@@]23C[C@@H](C(=O)OC)N(S(=O)(=O)c2ccc(OC)cc2)C3=N1	-5%[11.4 µM]	x	x	x
CCCSC1=N/C(=C\C=C\c2ccco2)C(=O)S1	8.9µM*	5.6µM*	u	-12
COc1cc(/C=N/NC(=O)c2ccccc2)ccc1O	u	2%	-1	-13
Cc1cccc2sc(NC(=O)C3CCN(S(=O)(=O)c4cc([N+](=O)[O-])ccc4Cl)CC3)nc12	13µM*	u	-13	-7
COC(=O)C1=C(C(=O)OC)[C@@H]2Nc3ccccc3[C@@]23C[C@@H](C(=O)OC)N(C(=O)c2ccco2)C3=N1	-3%[11.4 µM]	x	3	0
CCCC(=O)NC(c1ccc(OC)c(OC)c1)c1cc(Cl)c2cccnc2c1O (stereo not drawn)	18µM*	9%	-72*	-79*
CSc1cnn(CCC#N)c(=O)n1	x	x	7	10
O=S(=O)(c1ccc2c(c1)C(O)c1ccccc1CC2)C(F)(F)F (stereo not drawn)	x	7%	x	x
C/C(=N\NC(=O)c1cc(C)nc2ccccc12)c1ccccn1	x	28µM*	-89*	-92*
O=c1c2ccc(Cl)cc2nc(-c2cccc(C(F)(F)F)c2)n1O	32µM*	-1%	-3	-3
CCN(CC)c1ccc2cc(C(=O)Nc3ccccn3)c(=O)oc2c1	4.5µM*	10%	11	11
COc1cc(C2Nc3ccc4ncccc4c3C3=C2C(=O)CC(C)(C)C3)cc(OC)c1O (stereo not drawn)	7.9µM*	x	-4	-4
COCC(=O)N1CCC(Oc2ccc(C(=O)N[C@H](C(=O)OC)C(C)C)cc2)CC1	x	4%	-1	6
Cn1nnnc1SCC(=O)Nc1ccccc1C(N)=O	11%	3%	1	x
C/C(=N\OCc1nc2ccccc2c(=O)n1/N=C/c1cc(C)cc([N+](=O)[O-])c1O)c1ccccc1	14µM*	u	4	4
COc1ccc2c(c1)O[C@@H](c1ccc3c(c1)OCO3)[C@H](OC(=O)Nc1ccc(C)c(Br)c1)C2=O	-6%	x	x	x
COCc1cc(=O)[nH]c(Nc2nc3ccc(C)cc3o2)n1	-4%	0%	-84*	-87*
C=CCn1c(COc2ccccc2)nnc1SCC(=O)N/N=C/c1ccc(C)cc1	1%	-10%	-7	-2
O=C(/C=C/c1ccc(O)c(O)c1)O[C@H]1C[C@@](O)(C(=O)O)CC(O)C1O (stereo partly drawn)	16µM*	x	x	x
CCCCNc1c2c3c(cccc3n(C)c1=O)C(=O)c1ccccc1-2	-6%	94%	37	15

Assay outcomes: PubChem BioAssay, National Center for Advancing Translational Sciences (NCATS)
